Cycloheximide cs: counter-screen for Shiga toxin inhibitors: cycloheximide protein synthesis inhibition | cell reporter, cycloheximide protein synthesis inhibition counterscreen | 12% of 300,000 active | AID 2314 | max response, %; in the data active = max response mostly above about 13%, no sharp cut-off; inactive = mostly below about 14%; note: read at 38.3 µM for the half of the compounds with a filed dose; 0% is about no effect
Marburg entry inh: Marburg virus entry inhibition; Marburg virus pseudotyped entry inhibition, cell reporter; Potency, µM (top dose mostly 37.8 µM), without a hit: top-dose activity change, negative = inhibition, usual class: inhibitors; 1.8% of 300,000 active; AID 540276; calls by dose curve; tested in HEK293 cells; note: potency is the fitted concentration of half-maximal effect; % is set by controls: 0 for no effect and ±100 for the full control effect
Shiga inhibitor: Shiga toxin inhibition; inhibition, % at 38.7 µM; 9.2% of 290,000 active; AID 2315; Vero cells, Shiga toxin protein synthesis inhibition reporter; in the data active = inhibition mostly above about 28%, no sharp cut-off; inactive = mostly below about 43%; note: 0% is about no effect
Lassa entry inh: inhibitors of Lassa virus binding or cell entry; Potency, µM (doses to about 37.9 µM), without a hit: at the top dose activity change, negative = inhibition, usual class: inhibitors; 1.2% of 300,000 active; Lassa virus pseudotype entry inhibition, cell reporter; AID 540256; calls by dose curve; tested in HEK293 cells; note: potency is the fitted concentration of half-maximal effect; % is set by controls: 0 for no effect and ±100 for the full control effect; nearly all actives have a fitted effect of over 50% in size
* marks the source's active call; other numbers are inactive results; ? = inconclusive; . = no result given; [ ] = remark or other dose. The list is not random: actives were taken first. Their share in the collection is about 12%.

SMILES | Cycloheximide cs | Marburg entry inh | Shiga inhibitor | Lassa entry inh
CCC(COC(=O)Nc1cccc(C)c1)NC(=O)OCC(C)C (stereo unspecified) | 36* | -20% | 87* | ?
COC(=O)c1ccccc1NC(=O)COc1ccc2c(c1)OCO2 | 6 | 2% | 12 | -22%
CCOC(=O)C1(CCOC)CCN(C(=O)Cc2ccc3ccccc3c2)CC1 | -2 | 10µM* | 5 | ?
CC(=O)Nc1ccc(S(=O)(=O)N(C)CC(=O)OCC(=O)N(C)c2ccccc2)cc1 | -1 | 0%[46.1 µM] | -4 | 0%
Cn1c(=N)n(CC(=O)c2cccs2)c2ccccc21 | 56* | ? | 149* | 22%
COc1ccc(C=NOCC(=O)OCC(=O)Nc2ccc(OC)cc2)cc1 | . | -6% | . | 2%
COc1ccccc1C(=O)OCC(=O)NC1CCCC1 | 61* | ? | 64* | ?
O=C(Cc1ccc(Br)cc1)NCc1ccccc1 | 19* | ? | 22 | -10%
CCOc1ccc(C(=O)c2ccc(OCC)c(N)c2)cc1N | 10 | -27% | 22 | 7%
CN(Cc1nccn1C)C(=O)c1ccc2nc(Cc3ccccc3F)oc2c1 | 55* | ? | 69* | 12%[46.1 µM]
Cc1sc2nc(CSC(C)C(=O)N3CCOCC3)[nH]c(=O)c2c1C (stereo unspecified) | -1 | . | -6 | .
Clc1ccc(OCCn2c(-c3ccco3)nc3ccccc32)cc1 | 7 | -16% | -17 | 8%
Cc1[nH]c2ccccc2c1N=Nc1ccccc1F | 24* | ? | 53* | 3%[46.1 µM]
COc1cccc([C@H]2Oc3ccc(OC)cc3C(=NOC[C@@H](O)COCc3ccco3)[C@H]2O)c1 | . | 14%[14.2 µM] | . | .
CCN1C(=S)SC(=O)C1=C1C=C(C)N(Cc2ccco2)C(C)=C1 | 55* | ? | 96* | ?
CCOC(=O)c1oc2ccccc2c1NC(=O)c1ccc2c(c1)OCO2 | -3 | ? | -6 | 1%
N#C/C(=N\Nc1ccc(S(=O)(=O)N2CCCCC2)cc1)C(N)=S | -2 | 7% | -2 | -26%
Cc1ccccc1C(=O)N1CCC(C(=O)Nc2ccccn2)CC1 | . | 10% | . | 21%
O=C(NCCc1cccs1)C1CC(c2c(Cl)cccc2Cl)=NO1 (stereo unspecified) | 40* | . | 46 | .
O=CC1=C(c2ccccc2)Oc2ccccc2O1 | 38* | 7.9µM* | 94* | ?
Cc1ccc(S(=O)(=O)N(C)c2cccc3cccnc23)cc1 | -1 | . | -5 | .
CCN1CCN(c2nc3ccccn3c(=O)c2C=O)CC1 | -2 | . | -4 | .
COc1cc(C2NCC(c3ccc(Cl)cc3Cl)c3c2[nH]c2ccccc32)cc(OC)c1OC (stereo unspecified) | -1 | 16µM* | -6 | ?
Cc1cc2[nH]c3c(=O)n(Cc4ccccc4F)ncc3c2s1 | -1 | . | 2 | .
O=C1CN=C(c2cccc(Br)c2)c2cc(Br)ccc2N1 | -2 | 7.9µM* | 2 | ?
SMILES | Cycloheximide cs | Marburg entry inh | Shiga inhibitor | Lassa entry inh
CC(=O)N1CCN(C(=S)NC(=O)c2ccc(S(=O)(=O)N3CCOCC3)cc2)CC1 | 1 | 3% | 6 | 6%
COc1cc(OC)cc(C(=O)NC(C(=O)N2CCc3ccccc3C2)C(C)C)c1 (stereo unspecified) | -4 | 11µM* | -7 | ?
COc1ccccc1NS(=O)(=O)c1cc(NC(=O)C(C)C)ccc1N1CCCCC1 | 0 | 0.79µM* | -7 | ?
CC(C)(C)Nc1oc(-c2ccccc2)nc1-c1ccc(C(F)(F)F)cc1 | . | -17%[14.2 µM] | . | .
CCCC/C=C/[C@H](c1ccccc1)[C@H](CO)Cc1ccc([N+](=O)[O-])cc1 | 6 | . | 16 | .
Cc1ccc(C)c(OCC(=O)Nc2ccncc2)c1 | 1 | . | . | .
Cc1ccc(C(=O)Nc2ccc(S(=O)(=O)N(Cc3ccccc3)c3ccccc3)cc2)cc1 | . | ? | . | -17%[46.1 µM]
O=C(NNC(=O)c1ccccc1Cl)c1ccco1 | 17* | ? | 42 | 2%[46.1 µM]
O=C(Nc1ccc(-c2nc3ccccc3o2)c(O)c1)c1cc(-n2cnnc2)ccc1Cl | 6 | ? | 15 | 3%
CC(=O)N(C)c1ccc(NC(=S)Nc2cccc3ccccc23)cc1 | 44* | ? | 83* | -1%
O=C1Nc2ccccc2C(O)(C(=O)NCc2ccco2)N1c1ccc(Cl)cc1 (stereo unspecified) | 18* | 8% | 31 | 1%
CCN1CCN(C(=O)/C=C/c2ccc(F)cc2)CC1 | . | 10%[46.1 µM] | . | 4%
COc1cc(C(=O)Nc2ccc(N(C)C)cc2)cc(OC)c1OC | 25* | -11% | 58* | -13%
O=C(Nc1ccccc1N1CCCCC1)c1cccc(Cl)c1 | -3 | -6%[46.1 µM] | 2 | -21%[46.1 µM]
O=C1c2ccccc2-c2onc3ccc(Oc4ccccc4)c1c23 | -3 | ? | 10 | 10µM*
CC(C)(CO)Nc1nc(N2CCCC2)nc(N2CCCC2)n1 | -1 | ? | -5 | 0%
CC(C)=CC(=O)Nc1nnc(-c2ccccc2)s1 | 46* | ? | 14* | ?
Cc1ccc2nc(-c3ccc(SCC(=O)Nc4nnc(C)s4)nc3)[nH]c2c1 | 69* | ? | 51* | ?
Oc1cccc(/C=N/Nc2cccc3cccnc23)c1 | 44* | ? | 123* | ?
COc1ccccc1NC(=O)c1ccc2c(c1)OCO2 | 50* | 0%[46.1 µM] | 82* | ?
COc1ccc(C2CC(=O)c3cnc(Nc4cc(C)cc(C)c4)nc3C2)cc1 (stereo unspecified) | 12 | -11% | -15 | 0.46µM*
Cc1ccc2cc(C#N)c(N3CCCN(C(=S)NCCCN(C)C)CC3)nc2c1 | -7 | 7.1µM* | -13 | ?
CCOC(=O)c1[nH]c(C)c(C(=O)N2CCc3c([nH]c4ccccc34)C2c2ccccn2)c1C (stereo unspecified) | -1 | . | -20 | .
Cc1cc(NC(=O)c2ccc3c(c2)OCO3)ccc1NC(=O)c1ccccc1 | 15 | ? | 39 | 8%[46.1 µM]
CCCCN(CC)CCCNC(=O)c1sc2nc(C)cc(C)c2c1-n1cccc1 | . | 0%[46.1 µM] | . | 2%[46.1 µM]
SMILES | Cycloheximide cs | Marburg entry inh | Shiga inhibitor | Lassa entry inh
COC(=O)C[C@H]1c2ccccc2[C@@H]2C(=C[C@@H](C)[C@H]3C(=O)N(O)C(=O)[C@H]32)N1C(=O)OC | . | 8%[14.2 µM] | . | .
C/C(=N\NC(=O)COc1ccc(C#N)cc1)c1ccc(N2CCOCC2)cc1 | 6 | -26% | 26* | -10%
O=C(O)c1ccc(/C=C(\c2nc3ccccc3[nH]2)c2nc3ccccc3s2)cc1 | 30* | ? | 40* | 19%
CC(=O)N1/C(=C/c2ccc(N(C)C)cc2)C(=O)c2ccccc21 | 22* | 13µM* | 22 | ?
CCOc1ccc(NC(=O)Nc2nc3ccc(S(C)(=O)=O)cc3s2)cc1 | -2 | 12% | -11 | -12%
CSc1nc(N)c(C(=O)Nc2ccc([N+](=O)[O-])cc2)s1 | 32* | . | 50* | .
CCN(CC)S(=O)(=O)c1cccc(C(=O)Nc2cc3oc4ccccc4c3cc2OC)c1 | -4 | ? | -1 | ?
CC1CCCCN1CCCNC(=O)c1cc(Sc2cccc(Cl)c2)nc2ccccc12 (stereo unspecified) | . | . | . | -9%[46.1 µM]
CN(C(=O)CSc1nnc(-c2ccc(F)cc2)c2ccccc12)C1CCS(=O)(=O)C1 (stereo unspecified) | 1 | 5µM* | -12 | 0%
COc1ccccc1NC(=O)Nc1ccc(Cc2ccncc2)cc1 | 10 | 14%[46.1 µM] | 50* | ?
COc1ccc(C(=O)NC(=S)N2CCC(C)CC2)cc1Br | 18* | 20%[46.1 µM] | 29* | ?
O=C(Nc1cccnc1)c1ccccc1O | 21* | 7% | 58* | 9%
COc1cc(NC(=O)c2cccc(Br)c2)nc(OC)n1 | 40* | ? | 71* | ?
